Source: PubChem BioAssay (Tox21)
Records with an inconclusive call do not appear. The source made the active and inactive calls. The call rests on the fitted dose curve; in most records, active means well fitted curve in the direction sought with a large enough effect in the repeat runs; inconclusive means weak or mixed curves; inactive means no such curve, though single readings can be large; an effect the other way counts as inactive or inconclusive.

Columns and labels:
[1] = Caspase-3/7 induction in CHO-K1 cells by small molecules, qHTS cell viability counter screen (AID 1346979); further: nearly all actives have a fitted effect of over 35% in size; further: potency means the concentration at half of the fitted maximal effect
Summary of the method: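 Multiplexed with Caspase-Glo 3/7 in CHO-K1 cells, this counter screen added CellTiter-Fluor after 16hr of compound exposure and recorded fluorescence 1hr later.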

[2] = Caspase-3/7 induction in CHO-K1 cells by small molecules, qHTS assay (AID 1346980); further: nearly all actives have a fitted effect of over 15% in size
Summary of the method: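 Wild-type cells were seeded at 1,500 per well and settled 5 hr at 37 C, 5% CO2, then exposed to DMSO-dissolved compounds for 17 hr. Caspase-Glo 3/7 reagent was added, and luminescence was read after 30min at room temperature.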

[3] = Caspase-3/7 induction in HepG2 cells by small molecules, qHTS cell viability counter screen (AID 1346981); further: nearly all actives have a fitted effect of over 30% in size; further: potency means the concentration at half of the fitted maximal effect; on activity change, negative = cytotoxicity: series mostly up to about 92 µM
Summary of the method: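 In this quantitative HTS counter screen, compounds delivered in DMSO were left on unmodified HepG2 cells for 16 hr at 37 C. Viability was then determined fluorometrically with CellTiter-Fluor, in parallel with caspase-3/7 induction in the same wells.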

[4] = biological target: Nuclear receptor subfamily 1 group I member 2 (Homo sapiens) (UniProt O75469); test: Human pregnane X receptor (PXR) small molecule agonists, qHTS assay (AID 1346982); further: nearly all actives have a fitted effect of over 35% in size; further: potency means the concentration at half of the fitted maximal effect
Summary of the method: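 Reporter HepG2 cells expressing PXR-Luc are cultured in charcoal-stripped FBS (5%), treated with compounds for 24 hr at 37 C, and assayed by ONE-Glo luminescence after 30 min at room temperature.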

[5] = biological target: Nuclear receptor subfamily 1 group I member 2 (Rattus norvegicus) (UniProt Q9R1A7); test: Rat pregnane X receptor (rPXR) activation by small molecules, qHTS assay (AID 1346983); conditions: rPXR luciferase reporter cells, One-Glo luminescence, 24 h; active compounds read high; further: nearly all actives have a fitted effect of over 20% in size
Summary of the method: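 Cell-based rPXR luciferase reporter assay, 2,000 cells per well, rested 5hr at 37 C before compound addition in DMSO, then 24 hr at 37 C. One-Glo reagent was added and luminescence read after 30 min at room temperature.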

[6] = biological target: Nuclear receptor subfamily 1 group I member 2 (Homo sapiens) (UniProt O75469); test: CYP3A4 induction through human pregnane X receptor (PXR) by small molecules, qHTS assay (AID 1346984); further: nearly all actives have a fitted effect of over 40% in size
Summary of the method: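 Induction measured in HepG2-based DPX-2 cells co-expressing human PXR and a CYP3A4 promoter-driven luciferase. After a 24-hour compound exposure, cells received CYP3A4 luciferin substrate at 3uM final for 3 hours, and light output was then recorded.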

[7] = biological target: Cytochrome P450 2D6 (Homo sapiens) (UniProt P10635); test: Cytochrome P450 Family 2 Subfamily D Member 6 (CYP2D6) small molecule antagonists: luciferase reporter qHTS assay (AID 1671196); further: nearly all actives have a fitted effect of over 50% in size; further: potency means the concentration at half of the fitted maximal effect; on activity change, negative = inhibition: series mostly up to about 120 µM
Summary of the method: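 Test chemicals meet CYP2D6 plus proluciferin substrate (10 min, RT); NADPH regenerating solution then drives turnover for 1 h. Detection reagent halts the reaction; luminescence measured after 20 min.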

[8] = biological target: Cytochrome P450 2C19 (Homo sapiens) (UniProt P33261); test: Cytochrome P450 Family 2 Subfamily C Member 19 (CYP2C19) small molecule antagonists: luciferase reporter qHTS assay (AID 1671197); further: nearly all actives have a fitted effect of over 65% in size; further: potency means the concentration at half of the fitted maximal effect; on activity change, negative = inhibition: series mostly up to about 120 µM
Summary of the method: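 Relative luminescence units recorded 20 min after the detection reagent stopped a 1 h, 37C CYP2C19 reaction on proluciferin substrate, which was started by NADPH regeneration following 10 min room-temperature compound preincubation; ketoconazole positive control.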

[9] = biological target: Cytochrome P450 2C9 (Homo sapiens) (UniProt P11712); test: Cytochrome P450 Family 2 Subfamily C Member 9 (CYP2C9) small molecule antagonists: luciferase reporter qHTS assay (AID 1671198); further: nearly all actives have a fitted effect of over 50% in size; further: potency means the concentration at half of the fitted maximal effect; on activity change, negative = inhibition: series mostly up to about 120 µM
Summary of the method: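 CYP2C9 activity was measured with a P450-Glo proluciferin substrate. Enzyme–substrate mix was held with compound for 10 min at room temperature, then NADPH regeneration solution was added for 1 h at 37C. Luciferin product was read as luminescence.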

[10] = biological target: Nuclear receptor subfamily 1 group I member 2 (Homo sapiens) (UniProt O75469); test: Human pregnane X receptor (PXR) activation by small molecules, qHTS assay (AID 1346985); further: nearly all actives have a fitted effect of over 40% in size
Summary of the method: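 DPX-2 cells (HepG2 co-transfected with a PXR response element and a CYP3A4-promoter luciferase construct) were seeded at 2,000 per well, rested 5 hr at 37C, then exposed to DMSO-dissolved compounds for 24 hr. Activation was read as luciferase luminescence.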
On the % scale 0 is the no-effect control and ±100 the full control effect.

Cytochrome P450 2C19 (Homo sapiens), sequence (P33261 whole entry, looked up): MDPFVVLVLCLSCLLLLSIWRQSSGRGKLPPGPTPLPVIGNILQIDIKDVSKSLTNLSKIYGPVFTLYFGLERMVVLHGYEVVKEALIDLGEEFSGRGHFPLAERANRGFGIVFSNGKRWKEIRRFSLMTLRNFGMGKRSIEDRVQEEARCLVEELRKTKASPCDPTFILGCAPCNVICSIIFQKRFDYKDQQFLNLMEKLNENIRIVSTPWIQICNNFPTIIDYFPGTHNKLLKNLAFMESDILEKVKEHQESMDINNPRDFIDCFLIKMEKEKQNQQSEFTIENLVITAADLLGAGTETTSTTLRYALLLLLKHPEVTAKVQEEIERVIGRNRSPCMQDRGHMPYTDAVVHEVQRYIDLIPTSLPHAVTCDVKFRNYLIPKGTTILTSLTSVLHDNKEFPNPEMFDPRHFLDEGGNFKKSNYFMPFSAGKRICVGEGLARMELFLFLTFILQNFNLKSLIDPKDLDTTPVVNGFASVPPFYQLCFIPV
Nuclear receptor subfamily 1 group I member 2 (Homo sapiens), sequence (O75469 whole entry, looked up): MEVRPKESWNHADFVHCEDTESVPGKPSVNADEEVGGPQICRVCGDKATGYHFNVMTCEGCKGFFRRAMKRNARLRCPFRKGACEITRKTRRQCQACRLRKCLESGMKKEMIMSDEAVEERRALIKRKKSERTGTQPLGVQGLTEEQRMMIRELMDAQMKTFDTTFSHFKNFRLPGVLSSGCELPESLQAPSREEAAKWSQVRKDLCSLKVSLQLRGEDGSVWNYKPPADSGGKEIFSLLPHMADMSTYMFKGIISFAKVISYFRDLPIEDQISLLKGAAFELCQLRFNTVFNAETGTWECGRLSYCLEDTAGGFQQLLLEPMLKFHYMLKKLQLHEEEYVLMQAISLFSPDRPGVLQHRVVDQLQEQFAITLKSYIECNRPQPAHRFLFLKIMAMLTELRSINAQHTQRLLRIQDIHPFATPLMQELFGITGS
Nuclear receptor subfamily 1 group I member 2 (Rattus norvegicus), sequence (Q9R1A7 whole entry, looked up): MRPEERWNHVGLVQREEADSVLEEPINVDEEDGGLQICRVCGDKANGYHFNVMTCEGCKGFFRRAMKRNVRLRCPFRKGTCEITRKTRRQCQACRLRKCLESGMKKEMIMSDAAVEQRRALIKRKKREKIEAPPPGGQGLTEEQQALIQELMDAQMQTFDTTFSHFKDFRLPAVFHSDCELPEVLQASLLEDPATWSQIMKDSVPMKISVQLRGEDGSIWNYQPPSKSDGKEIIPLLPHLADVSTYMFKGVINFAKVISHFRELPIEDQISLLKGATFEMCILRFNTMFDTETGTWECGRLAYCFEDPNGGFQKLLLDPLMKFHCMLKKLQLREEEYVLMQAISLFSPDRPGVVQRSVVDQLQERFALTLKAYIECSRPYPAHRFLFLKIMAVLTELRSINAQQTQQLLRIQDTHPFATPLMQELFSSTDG
Cytochrome P450 2C9 (Homo sapiens), sequence (P11712 whole entry, looked up): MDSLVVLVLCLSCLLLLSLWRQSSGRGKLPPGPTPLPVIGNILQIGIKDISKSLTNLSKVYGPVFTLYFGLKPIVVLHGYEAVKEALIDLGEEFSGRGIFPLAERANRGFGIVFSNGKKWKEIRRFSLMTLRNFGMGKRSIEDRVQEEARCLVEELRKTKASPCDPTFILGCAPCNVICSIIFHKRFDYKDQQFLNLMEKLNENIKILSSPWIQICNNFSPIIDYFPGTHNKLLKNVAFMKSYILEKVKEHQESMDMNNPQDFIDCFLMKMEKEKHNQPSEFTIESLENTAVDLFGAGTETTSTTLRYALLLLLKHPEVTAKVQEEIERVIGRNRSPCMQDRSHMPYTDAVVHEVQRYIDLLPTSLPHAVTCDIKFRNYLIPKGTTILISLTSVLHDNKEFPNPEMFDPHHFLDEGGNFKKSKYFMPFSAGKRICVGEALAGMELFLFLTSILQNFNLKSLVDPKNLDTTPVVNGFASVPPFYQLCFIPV
Cytochrome P450 2D6 (Homo sapiens), sequence (P10635 whole entry, looked up): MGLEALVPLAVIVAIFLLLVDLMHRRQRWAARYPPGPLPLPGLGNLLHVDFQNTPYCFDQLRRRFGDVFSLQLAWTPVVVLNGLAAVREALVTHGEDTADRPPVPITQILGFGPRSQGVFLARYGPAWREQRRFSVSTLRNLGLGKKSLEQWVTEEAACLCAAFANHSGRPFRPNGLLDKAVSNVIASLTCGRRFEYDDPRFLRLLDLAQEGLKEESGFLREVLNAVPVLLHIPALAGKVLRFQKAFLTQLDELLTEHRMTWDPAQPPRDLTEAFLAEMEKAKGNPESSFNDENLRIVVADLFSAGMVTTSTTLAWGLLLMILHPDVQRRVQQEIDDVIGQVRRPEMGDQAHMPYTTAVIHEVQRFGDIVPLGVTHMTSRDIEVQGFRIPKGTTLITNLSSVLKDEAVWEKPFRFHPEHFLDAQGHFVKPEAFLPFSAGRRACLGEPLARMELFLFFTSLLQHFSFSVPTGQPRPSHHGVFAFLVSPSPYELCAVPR

Cc1ccc(C=O)cc1C
inactive: Potency [1] | outcome [2] | Potency [3] | Potency [4]

NCCS
inactive: Potency [1] | outcome [2] | Potency [3] | Potency [4] | max activation [5] -0.0213% | Potency [6] | Potency [7] | Potency [8]

CN(CCOc1ccc(NS(C)(=O)=O)cc1)CCc1ccc(NS(C)(=O)=O)cc1
inactive: Potency [1] | outcome [2] | Potency [3] | Potency [4] | max activation [5] -6.17% | Potency [6] | Potency [8] | Potency [9]

CC(=O)NCCCCCC(=O)O
inactive: Potency [1] | outcome [2] | Potency [3] | Potency [4] | max activation [5] 0.55% | Potency [6] | Potency [10] | Potency [7] | Potency [8] | Potency [9]

CC(C)CCCCOC(=O)c1ccccc1C(=O)OCCCCC(C)C
inactive: Potency [1] | outcome [2] | Potency [3] | Potency [4] | Potency [7]

C[C@@H](Oc1ccc(CNC(=O)c2cccnc2Oc2ccc3c(c2)OCO3)c(F)c1)C(=O)O
inactive: Potency [1] | outcome [2] | Potency [3] | Potency [4] | Potency [7]

C[C@@H](O)[C@H]1C(=O)N2C(C(=O)O)=C(SCCN=CN)C[C@H]12
inactive: Potency [1] | outcome [2] | Potency [3] | Potency [4] | max activation [5] -4.86% | Potency [6] | Potency [7]

CCN(CC)CC(=O)Nc1c(C)cccc1C
inactive: Potency [1] | outcome [2] | Potency [3]

CC(C)CC(=O)O
inactive: Potency [1] | outcome [2] | Potency [3]

COc1cc(NS(=O)(=O)c2ccc(N)cc2)nc(OC)n1
inactive: Potency [1] | outcome [2] | Potency [3] | Potency [4] | max activation [5] -2.35% | Potency [6] | Potency [7] | Potency [8]

N[C@@H](COP(=O)(O)O)C(=O)O
inactive: activity change, negative = cytotoxicity [1] 4.45% [at 19 µM] | caspase-3/7 activation [2] 0.116% [at 19 µM] | activity change, negative = cytotoxicity [3] 5.73% [at 19 µM] | activation [4] 9.49% [at 19 µM] | max activation [5] -0.35% | Potency [6] | activity change, negative = inhibition [8] 14.8% [at 23.6 µM]

CO[C@@H]1[C@@H](OC(N)=O)[C@@H](O)[C@H](Oc2ccc3c(O)c(NC(=O)c4ccc(O)c(CC=C(C)C)c4)c(=O)oc3c2C)OC1(C)C
active: Potency [9] 11 µM
inactive: Potency [1] | outcome [2] | Potency [3] | Potency [4] | max activation [5] -3.79% | Potency [6] | Potency [10] | Potency [7]

CC(=O)Nc1cccc(C)c1
inactive: Potency [1] | outcome [2] | Potency [3] | Potency [4] | Potency [7]
active: Potency [8] 71.3 µM

CC(C)CCCC(C)(C)O
inactive: Potency [1] | outcome [2] | Potency [3] | Potency [4] | Potency [7] | Potency [8]

C[Si](C)=O
inactive: activity change, negative = cytotoxicity [1] 1.4% [at 8.39 µM] | caspase-3/7 activation [2] 0.203% [at 8.39 µM] | activity change, negative = cytotoxicity [3] 6.01% [at 8.39 µM] | activation [4] 16.2% [at 8.39 µM] | activity change, negative = inhibition [7] -1.51% [at 10.5 µM] | activity change, negative = inhibition [8] -11.8% [at 10.5 µM] | activity change, negative = inhibition [9] -9.3% [at 10.5 µM]

CCCCCCCCC(=O)Cl
inactive: Potency [1] | outcome [2] | Potency [3] | Potency [4] | Potency [7]

CN1C(C)(C)CCCC1(C)C
inactive: Potency [1] | outcome [2] | Potency [3] | Potency [4] | Potency [8]
active: Potency [7] 2.45 µM

COc1cc2c(cc1OC)C(=O)CC2
inactive: Potency [1] | outcome [2] | Potency [3] | Potency [4] | Potency [7] | Potency [8]

OCCCCC(O)CO (configuration not stated)
inactive: Potency [1] | outcome [2] | Potency [3] | Potency [4] | Potency [7] | Potency [8]
active: Potency [9] 67.2 µM

Cc1ccccc1N=O
inactive: Potency [1] | outcome [2] | Potency [3] | Potency [4] | Potency [7] | Potency [8] | Potency [9]

Nc1ccc2cc(S(=O)(=O)O)cc(O)c2c1
active: Potency [1] 54.2 µM | Potency [3] 60.8 µM | Potency [4] 6.08 µM | Potency [7] 44.5 µM | Potency [8] 22.3 µM
inactive: outcome [2]

CNS(=O)(=O)CCc1ccc2[nH]cc(C3CCN(C)CC3)c2c1
inactive: Potency [1] | outcome [2] | Potency [3] | Potency [4] | Potency [8]
active: Potency [7] 34.7 µM

CC(C)N(c1ccccc1)C(C)C
inactive: Potency [1] | outcome [2] | Potency [3] | Potency [4] | Potency [7] | Potency [8] | Potency [9]

O=C1c2ccccc2C(=O)c2cc(S(=O)(=O)O)ccc21
inactive: Potency [1] | outcome [2] | Potency [3]
active: Potency [4] 48.7 µM | Potency [7] 40.1 µM | Potency [8] 31.8 µM | Potency [9] 12.7 µM

Cc1cccc(OCC(O)CNC(C)(C)C)c1C (configuration not stated)
active: Potency [7] 13.8 µM
inactive: Potency [1] | outcome [2] | Potency [3] | Potency [4] | Potency [8] | Potency [9]

CCOC(=O)c1ncn2c1CN(C)C(=O)c1cc(F)ccc1-2
inactive: Potency [1] | outcome [2] | Potency [3] | Potency [4] | Potency [7] | Potency [8]

O=C(OCC(COC(=O)c1cccnc1)(COC(=O)c1cccnc1)COC(=O)c1cccnc1)c1cccnc1
inactive: Potency [1] | outcome [2] | Potency [3] | Potency [4] | Potency [7] | Potency [8]
